PAFAH1B3 FP inh = PAFAH1B3 (human) inhibition; Q15102; recombinant PAFAH1B3, FP-rhodamine probe, fluorescence polarization; inhibition, % at 3.39 µM; 340,000 tested, 0.28% active;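 active = inhibition above the screen-wide average of all tested compounds plus 3 SD, cut at about 25% in these data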;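 also: 0% = enzyme with DMSO only and 100% = wells lacking PAFAH1B3 protein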
PP5 primary = PP5 (human) phosphatase inhibition; purified PP5c, OMFP substrate fluorescence; inhibition, % at 6.7 µM; 320,000 tested, 0.18% active;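 active = inhibition above the campaign's mean inhibition across all tested compounds plus 3 SD, cut at about 9.5% in these data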;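 also: 0% = DMSO only and 100% = 100 µM cantharidin control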
PAFAH2 FP inh = PAFAH2 (human) inhibition; Q99487; recombinant PAFAH2, FP-rhodamine activity probe, fluorescence polarization; 340,000 tested, 0.99% active; inhibition, % at 3.39 µM;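 active = inhibition above the mean over all tested compounds plus 3 SD, cut at about 30% in these data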;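 also: inhibitors block probe labeling of enzyme so polarization drops; 0% = enzyme with DMSO and 100% = wells lacking PAFAH2 protein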
PAFAH1B2 inh = blocks human PAF acetylhydrolase 1b catalytic subunit 2; inhibition, % at 3.39 µM; recombinant PAFAH1B2, FP-rhodamine activity probe, fluorescence polarization; 340,000 tested, 1.2% active; AID 492953;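 active = inhibition above the mean of all tested compounds plus 3 SD, cut at about 24% in these data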;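 also: 0% = enzyme with DMSO and 100% = wells lacking PAFAH1B2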
pPAFAH FP inh = pPAFAH (human) enzyme inhibition | Q13093 | recombinant pPAFAH, FP-rhodamine probe fluorescence polarization | inhibition, % at 3.39 µM | 330,000 tested, 1.5% active | AID 463082;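 active = inhibition above the mean inhibition across the screen plus 3 SD, cut at about 25% in these data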;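 also: inhibitors block binding of the rhodamine activity-based probe so polarization drops; 0% = enzyme with DMSO and 100% = wells lacking pPAFAH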
Target sequence (Q13093 whole entry, looked up): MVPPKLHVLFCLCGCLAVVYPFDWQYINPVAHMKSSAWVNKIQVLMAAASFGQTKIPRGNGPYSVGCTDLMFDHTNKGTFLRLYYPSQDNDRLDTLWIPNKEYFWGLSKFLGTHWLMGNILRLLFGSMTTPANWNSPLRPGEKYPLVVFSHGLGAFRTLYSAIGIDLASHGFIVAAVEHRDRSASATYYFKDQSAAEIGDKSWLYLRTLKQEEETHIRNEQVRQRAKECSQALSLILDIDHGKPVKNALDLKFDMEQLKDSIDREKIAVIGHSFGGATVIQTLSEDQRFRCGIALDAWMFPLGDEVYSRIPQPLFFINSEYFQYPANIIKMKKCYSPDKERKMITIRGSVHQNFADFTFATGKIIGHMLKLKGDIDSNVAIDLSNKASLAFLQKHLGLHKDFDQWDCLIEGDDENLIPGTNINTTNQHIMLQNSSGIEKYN
CTSL1 counter = blocks F. hepatica cathepsin L1 in PFM18AAP counter-screen; inhibition, % at 5.96 µM; AID 1906; recombinant F. hepatica cathepsin L1, Z-Leu-Arg-MCA fluorescence; 300,000 tested, 0.49% active;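 active = inhibition above the mean of all tested compounds plus 3 SD, set per screening campaign, cut at about 17% in these data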;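 also: 0% = plate median of test compound wells and 100% = 1 µM Z-Phe-Ala-diazomethylketone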
Active calls of the source: *; . = no result shown. An excerpt weighted towards active compounds, which were near 3% of everything screened.

SMILES	PAFAH1B3 FP inh	PP5 primary	PAFAH2 FP inh	PAFAH1B2 inh	pPAFAH FP inh	CTSL1 counter
NCCc1nnc(SCC(=O)Nc2ccc(Br)cc2)o1	10	0	8	5	13	1
Cc1ccc(NS(=O)(=O)c2ccc(C(=O)NCc3ccncc3)cc2)cc1	2	4	4	7	26*	2
COc1ccc(/C=N\NC(=O)/C(=C\Nc2nccc(C)n2)NC(=O)c2ccccc2)cc1	2	2	1	1	3	20*
CCc1cccc(C)c1NC(=O)Nc1c(Br)cnn1C	2	1	-2	4	1	-3
CN(C)CCCN1c2ccccc2Sc2ccc(Cl)cc21	4	3	-1	2	2	-1
O=C(/C=C/C=C/c1ccccc1)CC1(O)C(=O)N(CCc2ccccc2)c2ccccc21 (configuration not stated)	3	5	3	4	8	18*
O=C(O)/C=C/C(=O)N(CC1CCCO1)C1CC(=O)N(c2c(Cl)cccc2Cl)C1=O (configuration not stated)	5	1	-6	7	-7	0
COCCN(C(=O)c1ccc(OC2CCN(S(=O)(=O)N(C)C)CC2)cc1)C(C)C	10	3	5	1	1	0
COc1ccc(CNc2ncc(-c3ccc(Cl)cc3)n2C)c(OC)c1OC	8	5	0	6	4	-3
COc1ccc(CCNC(=O)C2CCN(S(=O)(=O)c3ccc(Cl)cc3)CC2)cc1OC	9	-1	-1	9	2	-1
Clc1cccc(Cl)c1CNc1ccc(N2CCCC2)cc1	.	3	.	.	27*	1
CCn1c(SCC(=O)Nc2cccc(NC(=O)c3cccs3)c2)nnc1-c1ccncc1	1	-4	3	1	-2	-2
CC(=O)C1=C(C)NC(SCC(=O)c2ccc(Cl)cc2)=C(C#N)C1c1ccco1 (configuration not stated)	14	4	15	2	15	1
O=C(CCN1C(=O)/C(=C\C=C\c2ccccc2)SC1=S)Nc1cccc(C(=O)O)c1	7	4	8	1	28*	3
COc1ccc2c(c1)C(=NNc1ccc(C(=O)O)cc1)c1cc(OC)ccc1-2	27*	3	21	11	31*	6
CCOCCCn1c(SC(C)C(=O)NCC2CCCO2)nc2sc(C)c(C)c2c1=O (configuration not stated)	1	5	-4	-3	2	.
CCN1CC(CN(C)Cc2nc(-c3ccc(C(F)(F)F)cc3)oc2C)CC1=O (configuration not stated)	6	2	4	3	30*	-5
CCCNC(=O)c1ccc2c(=O)c(O)c(-c3ccsc3)[nH]c2c1	38*	1	-16	27*	15	1
CCN(CC)C(=O)[C@H]1CC(CC(=O)NCCCOC)C(=O)N2CCc3c([nH]c4ccccc34)[C@]12C (some centres not stated)	-1	.	-8	1	3	.
Cc1ccc(C)c(NC(=O)CN(C)C(=O)c2ccc3[nH]c4c(c3c2)CC(C)CC4)c1 (configuration not stated)	5	7	3	40*	8	7
O=C(NN1C(=O)/C(=C/c2cccnc2)SC1=S)C(c1ccccc1)c1ccccc1	4	1	6	27*	12	-1
Cc1cc(C(=O)OCC(=O)Nc2ccc(F)cc2F)c(C)o1	3	0	45*	9	4	-4
CN(C)S(=O)(=O)c1ccc(NC(=O)CN2C(=O)NC(Cc3ccccc3)C2=O)cc1 (configuration not stated)	-4	-1	3	-1	-3	.
O=S(=O)(c1ccc(F)cc1)N1CCN(C(=S)NCCc2ccccc2)CC1	3	5	-2	24*	5	3
COc1ccc(NS(=O)(=O)c2cccc(C(=O)NNC(=O)CNC(=O)c3ccco3)c2)cc1	2	0	-2	2	11	-6
SMILES	PAFAH1B3 FP inh	PP5 primary	PAFAH2 FP inh	PAFAH1B2 inh	pPAFAH FP inh	CTSL1 counter
CN(C)c1ccc(N=Nc2ccc(S(=O)(=O)O)cc2)c2ccccc12	4	3	13	3	30*	2
Cc1ccc(NS(=O)(=O)c2ccc3c(c2)NC(=O)CCS3)c(C)c1	8	2	9	13	30*	-4
COc1ccc(OCC(=O)NNC(=O)C(=O)N2CCCC2)cc1	6	1	-6	4	3	-3
COc1ccc2c(/C=N/Nc3ccc(C(=O)O)cc3)c[nH]c2c1	6	1	-4	-1	28*	-1
Cc1ccc(CSc2nc(N)cc(=O)[nH]2)cc1	-8	1	-10	25*	2	-5
Cc1c(CC(=O)O)c(=O)oc2c(C)c3occ(-c4ccc(Br)cc4)c3cc12	1	-1	12	29*	12	0
COc1ccccc1NS(=O)(=O)c1cccc(C(=O)OCC(=O)NC2CC2)c1	3	2	14	-2	24	0
O=C(NCCC1=CCCCC1)C1CCCN(S(=O)(=O)c2cnc[nH]2)C1 (configuration not stated)	0	3	1	26*	6	-2
O=C1C(Cl)=C(NCCc2ccccc2)C(=O)c2ccccc21	40*	.	30*	33*	.	.
CC12CC3CC(C)(C1)CC(C(=O)N1CCN(C(=O)c4ccco4)CC1)(C3)C2	11	0	6	35*	6	2
Cc1nc(NC(=O)c2ccccc2)sc1-c1csc(Nc2ccc(C(=O)O)cc2)n1	29*	.	32*	16	.	.
Cc1ccc(S(=O)(=O)N(C)C)cc1NC(=O)COC(=O)C1(c2ccccc2)CC1	2	1	7	12	4	1
CCN(CC)C(CNC(=O)CSc1nnnn1-c1c(C)cccc1C)c1ccco1 (configuration not stated)	0	.	6	1	.	.
CN(C)S(=O)(=O)N(CC(=O)Nc1ccccc1F)c1ccccc1	-4	-1	1	-4	2	3
O=C(O)COc1ccccc1Cc1ccccc1	-6	-1	3	7	0	2
CNS(=O)(=O)c1cccc(C(=O)OCC(=O)Nc2ccc3ccccc3c2)c1	4	.	7	0	7	.
CCn1c(C)c(C)c2cc(C(=O)NC3CCCCCC3)ccc21	2	2	4	0	2	-1
O=C(Nc1ccc(S(=O)(=O)Nc2nccs2)cc1)c1nn(-c2ccccc2)ccc1=O	9	-1	24	11	25*	3
O=c1[nH]cnc(O)c1C(c1ccc([N+](=O)[O-])cc1)c1c(O)nc[nH]c1=O	5	2	0	0	3	-1
O=S(=O)(c1ccc(F)cc1)N1CCC2(CC1)OCCN2S(=O)(=O)c1cccs1	1	1	8	28*	14	-4

Screening results as filed in PubChem.
